Assay: E. coli acrAB mutant growth effects, primary screen, E. coli filamentation inducers, strain DRC39, OD650, 24 h (AID 1178);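 note: growth measured as culture turbidity by optical density at 650 nm; test concentration not given here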
Details: higher = more signal, called active from +8 up or from −8 down

z-score, inactive:
CC(C)c1ccc(NN2C(C(O)C(C)c3ccccc3)C=CC3C(=O)N(c4ccccc4)C(=O)C32)cc1 (stereo not given) -0.828
CC(C)C[C@@H]1NC(=O)[C@@H]2C[C@H](C(=O)NCCCCCCNC(=O)CS)[C@H](c3ccc(O)cc3)N2C1=O 0.306
COC(=O)Cn1c(C(=O)N(C)C)cc2c1C[C@H]1CN(C(=O)c3ccccc3)[C@@](Cc3ccccc3)(C(=O)OC)[C@@H]21 0.304
COCCOC(=O)N1C(=O)[C@@]2(c3cc(C#CCC(C(=O)OC)C(=O)OC)ccc31)[C@H](c1ccc(O)cc1)N1[C@H](c3ccccc3)[C@H](c3ccccc3)OC(=O)[C@H]1[C@@H]2C(=O)N1CCc2cc(OC)c(OC)cc2C1 0.109
Cc1ccc(S[C@]2(C(=O)NCc3ccccc3)CC(=O)N(Cc3ccccc3C(F)(F)F)[C@@H]2c2ccc(CO)cc2I)cc1 0.506
O=C1C2C=CC(C(O)C3CCCCC3)N(Nc3ccccc3F)C2C(=O)N1c1ccccc1 (stereo not given) 0.221
CC[C@H]1C2=C3C(CC[C@H]4C(OCc5ccc(F)cc5C(F)(F)F)OC[C@](C)([C@@H]34)N(C(=O)OC(C)(C)C)C2)C(COC(C)=O)C1COC(C)=O (stereo not given in full) -1.26
CC1CC/C=C\[C@H]2OC34C=CCN(CCN5CCOCC5)C(=O)[C@H]3N(C(CO)C(C)C)C(=O)[C@@H]4C2C(=O)O1 (stereo not given in full) 0.332
COC(=O)C[C@H]1O[C@]2(C(=O)N(C)c3ccccc32)[C@@H](C)[C@@H]1[Si](C)(C)c1ccccc1 0.709
O=C1O[C@@H](c2ccccc2)[C@@H](c2ccccc2)N2[C@@H](c3ccc(OCCO)cc3)[C@]3(C(=O)Nc4ccc(C#CC5=CCCCC5)cc43)[C@@H](C(=O)Nc3nc4ccccc4s3)[C@H]12 -0.304
CCCCN1CC=CC23O[C@@H]4/C=C\CCCOC(=O)C4[C@H]2C(=O)N(CCCCCCO)[C@@H]3C1=O (stereo not given in full) 0.564
COC(=O)[C@@]1(Cc2ccc(F)cc2)[C@H]2c3cc(C(=O)N(C)C)n(CCF)c3C[C@H]2CN1C(=O)c1ccccc1 0.783
CCc1cccc(NC(=O)O[C@H]2[C@H](OC(=O)Nc3ccccc3-c3ccccc3)[C@H](OC(=O)Nc3ccccc3-c3ccccc3)[C@@H](OC)O[C@@H]2CO)c1 -1.34
C=C(COC)C(=O)CC[C@H](OC(C)=O)c1ccccc1OCCO 0.732
COC(=O)C(CC#Cc1ccc2c(c1)[C@]1(C(=O)N2)[C@H](c2ccc(OCCO)cc2)N2[C@H](c3ccccc3)[C@H](c3ccccc3)OC(=O)[C@H]2[C@@H]1C(N)=O)C(=O)OC 0.448
COc1ccc([Si](C)(C)[C@H]2[C@H](CC(=O)N(CCO)Cc3ccccc3)O[C@@]3(C(=O)N(Cc4cccc(N5CCCCC5=O)c4)c4ccccc43)[C@@H]2C)cc1 0.72
COCCCNC(=O)[C@@]1(Cc2ccccc2I)c2ccccc2C(=O)N(Cc2ccccc2C(F)(F)F)[C@H]1c1ccc(CO)cc1 0.309
CC[C@@H](O[Si](C#C[Si](C(C)C)(C(C)C)C(C)C)(C(C)C)C(C)C)c1cn([C@H](C)c2ccccc2)nn1 -0.263
COCCOC(=O)N1C(=O)[C@@]2(c3cc(C#CCC(C(=O)OC)C(=O)OC)ccc31)[C@H](C(=O)N1CCc3cc(OC)c(OC)cc3C1)[C@H]1C(=O)O[C@H](c3ccccc3)[C@H](c3ccccc3)N1[C@@H]2c1ccccc1OCCO 0.414
CCCNC(=O)[C@@]1(Sc2ccc(C)cc2)CC(=O)N(Cc2cc(C(F)(F)F)cc(C(F)(F)F)c2)[C@@H]1c1ccc(CO)cc1 0.484
Cc1ccc(S[C@]2(C(=O)NCc3ccccc3)CC(=O)N(Cc3ccccc3Cl)[C@@H]2c2ccc(CO)cc2)cc1 -0.545
CC1(C)OB(/C=C\CC(OC(=O)c2ccncc2)c2ccccc2)OC1(C)C (stereo not given) 0.0147
COc1cc(Cc2cc3c(c(-c4ccccc4)n2)[Si](C(C)C)(C(C)C)OC3)cc(OC)c1OC 1.13
C=CCOC(=O)[C@H]1[C@@H]2C(=O)O[C@@H](c3ccccc3)[C@@H](c3ccccc3)N2[C@@H](c2ccc(OCCOC(=O)[C@@H]3C[C@@H]4C(=O)N[C@@H](Cc5ccccc5)C(=O)N4[C@@H]3c3ccc(O)cc3)cc2)[C@]12C(=O)Nc1ccc(I)cc12 -0.588
CC1C2C(CCCO)=CC(C3C(=O)N(C(N)=O)C(=O)C23)N1Cc1cccc(OC(F)(F)F)c1 (stereo not given) 0.0299
COC(=O)[C@@]1(Cc2ccccc2)[C@H]2c3cc(C(=O)N(C)C)n(Cc4nc5ccccc5[nH]4)c3C[C@H]2CN1C(=O)c1ccccc1 1.04
CO[C@H]1O[C@H](CO)[C@@H](OC(=O)Nc2cccc(F)c2)[C@H](OC(=O)Nc2ccc3c(c2)OCO3)[C@@H]1OC(=O)Nc1ccc2c(c1)OCO2 1.04
O=C1C2C=CC(C(O)c3ccccn3)N(Nc3ccc([N+](=O)[O-])cc3)C2C(=O)N1c1ccccc1 (stereo not given) -0.63
CC(C)N1C(=O)[C@@]2(Cc3ccccc31)c1ccccc1C(=O)N(Cc1ccccc1C(F)(F)F)[C@H]2c1ccc(CO)cc1 -0.0949
CN1C2C=C(c3ccc(CO)cc3)C(C3C(=O)N(C(N)=O)C(=O)C32)C1C1CC1 (stereo not given) 0.0605
CC(C)C[C@@H]1NC(=O)[C@@H]2C[C@H](C(=O)NCCCCCNC(=O)CS)[C@H](c3ccc(O)cc3)N2C1=O -0.692
CN(C)CCCCNC(=O)[C@H]1C[C@H]2C(=O)N[C@@H](CCCCN(C)C)C(=O)N2[C@H]1c1ccc(O)cc1 1.12
CCOC(=O)C[C@H]1[C@H](OC(=O)c2ccccc2-c2ccccc2)[C@@H](NC(=O)CC(C)C)c2cc(OCCCO)ccc2N1C(=O)c1ccccc1 1.51
CCCCCCc1nc(-c2ccc(OC)nc2)c(C)c2c1[Si](C(C)C)(C(C)C)OC2 0.746
COCCCNC(=O)[C@]1(Cc2ccccc2CN=[N+]=[N-])N=C(c2ccc(OCCCO)cc2)O[C@@H]1c1ccccc1N=[N+]=[N-] 0.703
